Test results from PubChem BioAssay.
Inconclusive results are not listed. Activity calls are given as the source filed them.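 Rule for the calls, unless noted: active = growth inhibition above a set limit, 3 SD over mean compound inhibition, in both replicates (cut at about 43% in these data); inconclusive = above the limit in only one replicate; inactive = at or below the limit in both replicates.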

Key:
[1] = Her2 expression decrease, cell viability multiplex – SKBR3 breast tumor cells, AlphaScreen, ATP viability, primary screen (AID 461;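 active = Her2 level under about 52% in both replicate screens, with viability over 70% of control, limit read from the data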;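 for Her2 level: lower value means less Her2 protein in the cells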;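 for viability: percent of carrier control wells set as 100% viability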); details: SKBR3 Her2 protein level, 18-24 h, measured here: SKBR3 viability, ATP luminescence, at 10 µM
[2] = target: Receptor tyrosine-protein kinase erbB-2 (Homo sapiens) (UniProt P04626); assay: as above; details: 18-24 h, at 10 µM, stronger effect = lower value
Sequence of Receptor tyrosine-protein kinase erbB-2 (Homo sapiens) (P04626 whole entry, looked up): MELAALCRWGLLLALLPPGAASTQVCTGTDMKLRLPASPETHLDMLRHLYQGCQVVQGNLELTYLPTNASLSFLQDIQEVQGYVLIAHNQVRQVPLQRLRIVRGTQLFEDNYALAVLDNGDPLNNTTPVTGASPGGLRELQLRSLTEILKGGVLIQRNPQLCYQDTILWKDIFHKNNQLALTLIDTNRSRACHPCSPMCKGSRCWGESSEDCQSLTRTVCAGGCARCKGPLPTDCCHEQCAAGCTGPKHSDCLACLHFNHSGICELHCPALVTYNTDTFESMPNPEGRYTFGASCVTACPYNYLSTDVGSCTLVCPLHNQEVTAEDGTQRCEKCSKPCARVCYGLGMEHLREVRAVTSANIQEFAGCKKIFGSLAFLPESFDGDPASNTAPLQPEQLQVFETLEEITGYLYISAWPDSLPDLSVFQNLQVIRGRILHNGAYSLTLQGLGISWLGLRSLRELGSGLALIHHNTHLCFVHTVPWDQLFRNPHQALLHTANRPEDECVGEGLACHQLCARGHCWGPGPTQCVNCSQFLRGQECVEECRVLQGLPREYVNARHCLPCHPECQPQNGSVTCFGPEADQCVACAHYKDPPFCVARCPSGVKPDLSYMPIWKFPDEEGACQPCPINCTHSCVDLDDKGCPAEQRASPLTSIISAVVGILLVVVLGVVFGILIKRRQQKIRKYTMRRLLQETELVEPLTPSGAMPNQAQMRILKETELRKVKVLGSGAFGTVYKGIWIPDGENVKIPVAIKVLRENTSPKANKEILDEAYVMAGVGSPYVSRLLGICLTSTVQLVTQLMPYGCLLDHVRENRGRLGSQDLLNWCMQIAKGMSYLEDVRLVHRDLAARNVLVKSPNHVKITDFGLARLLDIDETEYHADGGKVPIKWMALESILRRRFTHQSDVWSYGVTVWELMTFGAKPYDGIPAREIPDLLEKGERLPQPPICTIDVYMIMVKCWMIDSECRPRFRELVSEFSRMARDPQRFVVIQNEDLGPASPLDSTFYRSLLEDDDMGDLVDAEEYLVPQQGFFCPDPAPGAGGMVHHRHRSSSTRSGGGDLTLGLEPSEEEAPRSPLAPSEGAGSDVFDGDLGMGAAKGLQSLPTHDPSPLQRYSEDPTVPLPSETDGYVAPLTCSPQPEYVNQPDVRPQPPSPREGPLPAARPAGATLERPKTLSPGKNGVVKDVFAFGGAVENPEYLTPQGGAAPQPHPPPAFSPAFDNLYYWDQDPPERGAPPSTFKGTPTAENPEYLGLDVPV

[3] = reduced viability of SK-BR-3 breast cancer cells – cell-based, 24 h, human, pilot screen (AID 572;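 active = viability at or below 10% of carrier control in both of two separate runs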;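 note: compound exposure lasted between 18 and 24 h rather than exactly 24 h; 100% = carrier-treated control wells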); details: SK-BR-3 viability, CellTiter-Glo luminescence, at 10 µM, stronger effect = lower value
[4] = HUVEC growth inhibition – cell-based, human, primary screen (AID 575;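 active = viability at or below 30% in both replicate assays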;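 note: 100% = median of untreated cell wells with 0.1% DMSO on each plate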); details: HUVEC proliferation, CellTiter-Glo luminescence, 72 h; at 10 µM; stronger effect = lower value
[5] = H69AR cell proliferation blockers – human, duplicate replicates, primary screen (AID 580;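 active = viability at or under a set limit in both replicates, limit being median viability minus 3 SD, cut at about 48% in these data, passing the limit was not always enough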;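 note: 100% = mean luminescence of untreated wells and 0% = no signal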); details: H69AR lung tumor cells viability, ATP luminescence, 72 h; at 10 µM; stronger effect = lower value
[6] = MRP1 drug-resistance reversers in H69AR cells – cell-based, doxorubicin co-treatment, pilot screen (AID 601;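 active = viability loss from added drug above about 55%, and viability with drug at most 40%, in both replicates, limit read from the data, passing the limit was not always enough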); details: CellTiter-Glo, 72 h, at 10 µM; for differential viability (reversal): stronger effect = higher value
[7] = yeast transport mutant growth inhibition pilot in 384-well plates, post-Golgi transport modulator project (AID 636; in the data active = inhibition above about 31%); details: absorbance 615 nm, about 18 h, stronger effect = higher value
[8] = growth suppression of yeast trafficking mutant, preliminary HTS, modulators of trafficking downstream of Golgi apparatus project, 1536-format plate, OD 615 nm (AID 637; in the data active = inhibition above about 30%); details: yeast transport mutant growth, absorbance 615 nm, 18 h; stronger effect = higher value
[9] = S. cerevisiae growth inhibition in permissive medium (OD615), pilot counter-assay for S. cerevisiae lifespan shortening project, permissive growth control (AID 705;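 active = growth inhibition above 25% in both replicates, a cutoff set 3 SD above the mean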); details: OD615, 24 h, at 10 µM, stronger effect = higher value
[10] = S. cerevisiae growth inhibition in restrictive medium, OD615, pilot screen, restrictive growth control, yeast lifespan reduction project (AID 706); details: OD615, 48 h, at 10 µM, stronger effect = higher value;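 note: modified DeaD lifespan yeast strain shifted to restrictive glucose medium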
[11] = viability of HCT116 without oncogenic beta-catenin – human colon tumor cells, pilot screen (AID 823;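 active = cell viability at or below a set limit in both duplicate runs, the limit being the all-compound median minus 4 SD, cut at about 23% in these data, passing the limit was not always enough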;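 note: 0% = wells killed by 20 µM Hyamine and 100% = untreated DMSO cell wells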); details: HCT116 beta-catenin knockout viability, CellTiter-Glo, 60 h; at 10 µM; stronger effect = lower value
[12] = viability of PTEN-null HCT116 cells – cell-based, HCT116 clonal line, CellTiter-Glo, pilot screen (AID 824;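 active = viability at or below 27.92% in each of two runs, the all-compound median minus 4 SD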;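 note: 0% = 20 µM Hyamine control and 100% = vehicle cell control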); details: HCT116 PTEN-deleted viability, 60 h, at 10 µM, stronger effect = lower value
[13] = RAM pathway blockade in budding yeast – dse1pr::URA3 reporter, 5-FOA selection, pilot screen (AID 869;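 active = inhibition over a set limit, the all-compound mean plus 3 SD, in both replicate runs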;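 note: 0% = DMSO wells with no growth and 100% = 10 µM 1-NA-PP1 with full growth; RAM network block rescues cells from 5-FOA so hits raise OD615 growth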); details: S. cerevisiae dse1pr::URA3 5-FOA growth, OD615, 2 d; at 10 µM; stronger effect = higher value; strain carries analog-sensitive mutant Cbk1 kinase
[14] = RAM signaling pathway blockade in yeast – S. cerevisiae, Pdr1DBD-CYC8 efflux-inhibited sensitized strain, primary screen (AID 1298;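 active = RAM network inhibition above 8.4% in each of two replicates, 3 SD over the compound average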;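 note: 0% = DMSO untreated cells without growth and 100% = 10 µM 1-NA-PP1 full growth; higher means more yeast growth rescued from 5-FOA killing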); details: S. cerevisiae cbk1-as DSE1-URA3 strain, 5-FOA growth OD615, 2 d; at 50 µM; stronger effect = higher value
[15] = doxorubicin toxicity protection in MRP-1 cells – H69AR cells, CellTiter-Glo, duplicate, MRP-1 activator project, pilot screen (AID 807;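 active = viability increase at or above a cutoff of the median across tested compounds plus 3 SD, cut at about 8.5% in these data, passing the limit was not always enough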;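 note: compound pretreatment 18-22 h then 72 h combined with doxorubicin; 0% = doxorubicin alone and 100% = vehicle without doxorubicin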); details: H69AR viability with doxorubicin, CellTiter-Glo luminescence; at 10 µM; stronger effect = higher value
[16] = H69AR cells + 2 uM doxorubicin, measured here: viability with 2 uM doxorubicin, stronger effect = lower value
[17] = H69AR cells, compound alone cytotoxicity

Row | Compound | viability [1] | Her2 level [2] | viability [3] | viability [4] | viability [5] | differential viability (reversal) ([6]; H69AR cells + 2 uM doxorubicin) | viability [6, 16] | viability [6, 17] | inhibition [7] | inhibition [8] | growth inhibition [9] | growth inhibition [10] | viability [11] | viability [12] | inhibition [13] | RAM network inhibition [14] | viability increase [15]
1 | CC1CCc2nn(CC(=O)N3CCN(C(=O)c4ccco4)CC3)cc2C1 (centres undefined) | 79.5% | 95.5% (inactive) | 79.5% (inactive) | 119% (inactive) | 91.6% (inactive) | 11.8% (inactive) | 79.8% | 91.6% | 0% (inactive) | 2.67% (inactive) | -0.485% (inactive) | 5.38% (inactive) | 104% (inactive) | 97.9% (inactive) | 3.15% (inactive) | 7.21% (inactive) | –
2 | Cc1cccc(Cc2c(C)nc3nc(SCC(=O)NCc4ccco4)nn3c2C)c1 | 106% | 85.5% (inactive) | 106% (inactive) | 61.8% (inactive) | 49.6% (active) | -27.8% (inactive) | 77.4% | 49.6% | -4.59% (inactive) | -0.33% (inactive) | 2.65% (inactive) | 21.9% (inactive) | – | 81.9% (inactive) | 1.14% (inactive) | 4.46% (inactive) | -3.35% (inactive)
3 | CCN(CC)c1ccc2cc(-c3nc4ccccc4[nH]3)c(=O)oc2c1 | 88% | 101% (inactive) | 88% (inactive) | 20.9% (active) | 3.43% (active) | -0.345% (inactive) | 3.78% | 3.43% | 0.13% (inactive) | -6.39% (inactive) | -3.73% (inactive) | -16.3% (inactive) | – | – | -1.12% (inactive) | 0.92% (inactive) | -7.61% (inactive)
4 | CN(C)c1ccc(C(=O)Nc2nnc(-c3ccc(Cl)cc3)o2)cc1 | 92% | 75.5% (inactive) | 92% (inactive) | 13.4% (active) | – | -33.4% (inactive) | 81.2% | 47.8% | 29.9% (inactive) | 21.5% (inactive) | 5.56% (inactive) | -19.4% (inactive) | 26.8% (inactive) | 25.2% (active) | 1.5% (inactive) | 2.45% (inactive) | -3.93% (inactive)
5 | COc1ccc(NC(=O)CC2Sc3ncnn3C2=O)cc1 (centres undefined) | 109% | 80.5% (inactive) | 109% (inactive) | 88.3% (inactive) | 111% (inactive) | 27% (inactive) | 83.5% | 111% | 0.77% (inactive) | 4% (inactive) | – | 22.2% (inactive) | 95.2% (inactive) | 104% (inactive) | 1.05% (inactive) | 6.37% (inactive) | -3.8% (inactive)
6 | CC1CC(C)CN(Cc2nc3c(c(=O)n(C)c(=O)n3C)n2Cc2ccccc2Cl)C1 (centres undefined) | 87.5% | 104% (inactive) | 87.5% (inactive) | 97.8% (inactive) | 89.5% (inactive) | – | – | – | -3.2% (inactive) | 0.67% (inactive) | 2.67% (inactive) | -4.42% (inactive) | 102% (inactive) | 97.8% (inactive) | 0.655% (inactive) | 3.22% (inactive) | -1.15% (inactive)
7 | CCOc1ccc(-c2nnc(N(CC)C(=O)C3CCC3)s2)cc1 | 87.5% | 72% (inactive) | 87.5% (inactive) | 98.5% (inactive) | 83.7% (inactive) | 5.45% (inactive) | 78.3% | 83.7% | -4.21% (inactive) | -3.97% (inactive) | -4.38% (inactive) | 7.03% (inactive) | – | 84.6% (inactive) | 0.825% (inactive) | 0.26% (inactive) | -1.68% (inactive)
8 | Cc1c(C(=O)Nc2nnc(C(F)(F)F)s2)oc2ccccc12 | 91.5% | 81.5% (inactive) | 91.5% (inactive) | 51% (inactive) | 84.8% (inactive) | -8.24% (inactive) | 93.1% | 84.8% | -6% (inactive) | -3.33% (inactive) | -4.23% (inactive) | 13.6% (inactive) | – | 65.5% (inactive) | 2.56% (inactive) | 4.2% (inactive) | –
9 | COc1cccc(-c2nc(CS(=O)(=O)CC(=O)Nc3cc(C)ccc3C)c(C)o2)c1 | 76% | 86.5% (inactive) | 76% (inactive) | 70.7% (inactive) | – | 15.3% (inactive) | 50.8% | 66.1% | -1.73% (inactive) | -4.1% (inactive) | -3.37% (inactive) | -3.22% (inactive) | 98.4% (inactive) | 91.4% (inactive) | 3.55% (inactive) | 0.99% (inactive) | -1.75% (inactive)
10 | COc1ccc(-c2nnc3sc(C(C)N4C(=O)c5ccccc5C4=O)nn23)cc1 (centres undefined) | 84% | 111% (inactive) | 84% (inactive) | 96.8% (inactive) | 90.9% (inactive) | -9.99% (inactive) | 101% | 90.9% | 2.13% (inactive) | -2.67% (inactive) | – | 53.1% (active) | 101% (inactive) | 96.5% (inactive) | 1.46% (inactive) | -1.51% (inactive) | -2.35% (inactive)
11 | CC1(C)CC(=O)CC(C2(O)C(=O)N(Cc3ccccc3)c3ccccc32)O1 (centres undefined) | 99.5% | 82.5% (inactive) | 99.5% (inactive) | 78.3% (inactive) | 44% (active) | -12.7% (inactive) | 56.7% | 44% | 1.2% (inactive) | -4.75% (inactive) | -7.38% (inactive) | 4.87% (inactive) | – | 44.2% (inactive) | 1.98% (inactive) | 1.36% (inactive) | -5.63% (inactive)
12 | COc1ccc(Nc2ncnc3c2cnn3-c2ccccc2)cc1OC | 82.5% | 91% (inactive) | 82.5% (inactive) | 59.4% (inactive) | – | -31% (inactive) | 73.7% | 42.7% | 0.27% (inactive) | -9.33% (inactive) | -4.18% (inactive) | -24.4% (inactive) | 107% (inactive) | 97.7% (inactive) | 0.635% (inactive) | 5.61% (inactive) | -0.97% (inactive)
13 | Cc1ccc(C2c3c(oc4ccccc4c3=O)C(=O)N2c2nnc(C(C)C)s2)o1 (centres undefined) | 84% | 61% (inactive) | 84% (inactive) | – | 11.2% (active) | -3.47% (inactive) | 14.7% | 11.2% | -5.2% (inactive) | 3.17% (inactive) | -13.3% (inactive) | -9.87% (inactive) | 104% (inactive) | 98.1% (inactive) | 0.83% (inactive) | 1.85% (inactive) | -3.23% (inactive)
14 | CC1CCCCN1S(=O)(=O)c1ccc(NC(=O)c2cccs2)cc1 (centres undefined) | 73.5% | 83% (inactive) | 73.5% (inactive) | – | 85.5% (inactive) | 1.84% (inactive) | 83.6% | 85.5% | -1.17% (inactive) | -13.2% (inactive) | -8.63% (inactive) | -13.5% (inactive) | 76.2% (inactive) | 82% (inactive) | 1.48% (inactive) | 0.93% (inactive) | -4.32% (inactive)
15 | CCOc1ccc(N(CC(=O)Nc2cccc(OC)c2)S(=O)(=O)c2c(C)noc2C)cc1 | 91.5% | 95% (inactive) | 91.5% (inactive) | 72.4% (inactive) | – | -16.7% (inactive) | 76.3% | 59.6% | -4.4% (inactive) | -7.38% (inactive) | -11.5% (inactive) | 3.05% (inactive) | 71.8% (inactive) | 70.9% (inactive) | -0.41% (inactive) | 4.24% (inactive) | -4.75% (inactive)
16 | CC(C)CCSc1nc2c(c(=O)[nH]c(=O)n2C)n1CCCc1ccccc1 | 87.5% | 71% (inactive) | 87.5% (inactive) | 46.7% (inactive) | – | -8.95% (inactive) | 58.9% | 50% | -3.73% (inactive) | 4.17% (inactive) | -11.8% (inactive) | -9.37% (inactive) | 68.8% (inactive) | 59.1% (inactive) | 3.84% (inactive) | 9.02% (inactive) | -4.55% (inactive)
17 | C/C=C/COC(=O)c1[nH]c2c(c1C)C(=O)CC(c1ccco1)C2 (centres undefined) | 80.5% | 62% (inactive) | 80.5% (inactive) | – | 24.4% (active) | -15.9% (inactive) | 40.2% | 24.4% | -2.67% (inactive) | -3.28% (inactive) | -4.97% (inactive) | -2.88% (inactive) | 16.6% (active) | 19.8% (active) | 0.985% (inactive) | 0.51% (inactive) | -4.93% (inactive)
18 | Cc1cc(=O)oc2cc(OCC#N)ccc12 | – | – | 112% (inactive) | 92.1% (inactive) | 99.4% (inactive) | 6.12% (inactive) | 93.3% | 99.4% | -5.07% (inactive) | 1.33% (inactive) | -4.47% (inactive) | -4.6% (inactive) | 106% (inactive) | 96.1% (inactive) | 0.155% (inactive) | 3.55% (inactive) | 1.11% (inactive)
19 | O=C(NCCN1C(=O)C2C3C=CC(C3)C2C1=O)Nc1ccccn1 (centres undefined) | 114% | 102% (inactive) | 114% (inactive) | – | 95.8% (inactive) | 12.5% (inactive) | 83.3% | 95.8% | -3.6% (inactive) | -2.33% (inactive) | 5% (inactive) | -0.24% (inactive) | 107% (inactive) | 92.2% (inactive) | 0.595% (inactive) | 3.24% (inactive) | -0.81% (inactive)
20 | CC12CCC(C(=O)N3CCN(C(=O)C45CCC(C)(C(=O)O4)C5(C)C)CC3)(OC1=O)C2(C)C | – | – | 109% (inactive) | 97.5% (inactive) | 105% (inactive) | 20.1% (inactive) | 84.7% | 105% | -3.47% (inactive) | -7.64% (inactive) | -17% (inactive) | -7.99% (inactive) | 102% (inactive) | 94.1% (inactive) | 1.42% (inactive) | 0.26% (inactive) | -0.17% (inactive)
